Source: PubChem BioAssay (Tox21)
Unmarked numbers belong to inactive results. Inconclusive results are not listed. Active and inactive are the calls of the source. Calls come from the whole dose curve; as a rule, active = well fitted activation curve with a large enough effect in the repeat runs; inconclusive = weak or mixed curves; inactive = flat fitted curve, though single readings scatter.

Assay: A CellTox Green Cytotoxicity Assay to monitor cytotoxicity in HepG2 cells - 0 hour (AID 1224882); note: nearly all actives have a fitted effect of over 35% in size
Conditions: CellTox Green fluorescence; series mostly up to 76.8 µM; cytotoxicity: at the top concentration
Procedure, shortened: (§1)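 Cytotoxicity was tracked as dead-cell DNA fluorescence in HepG2 cells treated with test compounds at 37 C; each time-point value comes from one kinetic series spanning 0, 8, 16, 24, 32 and 40 h.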
% is set by controls: 0 for no effect and ±100 for the full control effect.

| SMILES | cytotoxicity |
| --- | --- |
| O=C(O)c1ccccc1S | 4.06% [at 35.3 µM] |
| CCN(CC)C(=O)c1ccc(O)c(OC)c1 | 1.73% [at 35.3 µM] |
| CC(C)COC(=O)c1ccccc1O | -9.48% |
| C1C2OC2C2C1C1CC2C2OC12 (centres undefined) | 0.599% |
| CC12CCC(CC1=O)C2(C)C (centres undefined) | 1.35% |
| CCCc1ccccc1O | -2.33% |
| Nc1ncnc2c1ncn2Cc1c(F)cccc1Cl | -11.4% [at 35.3 µM] |
| Fc1ccccc1-c1ccccc1 | -0.353% |
| CN1[C@@H]2CC[C@H]1CC(NC(=O)n1c(=O)[nH]c3ccccc31)C2 (some centres undefined) | 0.709% [at 35.3 µM] |
| COC(=O)[C@H]1[C@H]2C[C@@H]3c4[nH]c5cc(OC)ccc5c4CCN3C[C@H]2C[C@@H](OC(=O)COc2ccc(OC)cc2)[C@@H]1OC | -1.3% [at 35.3 µM] |
| C=C(C)[C@@H]1CCC2=CC(=O)C[C@@H](C)[C@]2(C)C1 | -4.31% |
| Cc1nc(-c2ccc(OCC(C)C)c(C#N)c2)sc1C(=O)O | 0.614% [at 35.3 µM] |
| [O-][N+](=Nc1ccccc1)c1ccccc1 | 0.816% |
| c1ccc(CCCc2ccccn2)cc1 | -6.67% |
| CC(C)CCOC(=O)CC(C)C | 0.51% |
| Cc1ccccc1C(=O)O | 1.62% |
| C=C(C)C(=O)NCCC[N+](C)(C)C | -1.53% |

| SMILES | cytotoxicity |
| --- | --- |
| CCCCc1ccc2cccc(S(=O)(=O)O)c2c1 | 1.71% |
| C[C@H]1O[C@@H](n2cc(F)c(=O)[nH]c2=O)[C@H](O)[C@@H]1O | -18% [at 35.3 µM] |
| CCCCOCC(C)OCC(C)O (centres undefined) | -2.23% |
| NC(=O)Nc1nc2ccccc2[nH]1 | 0.721% |
| CC(C)c1cccc(C(C)C)c1N | -3.77% |
| NC(N)=NS(=O)(=O)c1ccc(N)cc1 | -5.85% [at 35.3 µM] |
| CC(C)(C)CC(C)(C)N | 0.899% |
| CC/C=C\CCCCO | 2.61% |
| CCO[Si](C)(OCC)OCC | -2.53% |
| COc1cc(CCC(C)=O)ccc1O | 2.64% |
| CC1(C)SC(C)(C)SC(C)(C)S1 | 26.1% |
| Nc1nc(F)nc2c1ncn2[C@@H]1O[C@H](CO)[C@@H](O)[C@@H]1O | 0.142% [at 35.3 µM] |
| C=C(C)C(=O)NCCCN(C)C | -5.04% |
| CC1=CC(C)C(C=O)C(C)C1 (centres undefined) | 1.49% |
| O=C(O)Cc1cc(I)c(Oc2cc(I)c(O)c(I)c2)c(I)c1 | 2.57% [at 35.3 µM] |
| CC1CCN(CCCC(=O)c2ccc(F)cc2)CC1 | -2.7% [at 35.3 µM] |

Assay: A CellTox Green Cytotoxicity Assay to monitor cytotoxicity in HepG2 cells - 32 hour (AID 1224883); note: nearly all actives have a fitted effect of over 50% in size; note: potency is the fitted concentration of half-maximal effect
Conditions: CellTox Green fluorescence; series mostly up to 76.8 µM; cytotoxicity increase: at the top concentration
Procedure, shortened: as §1

| SMILES | cytotoxicity increase | Potency |
| --- | --- | --- |
| O=C(O)c1ccccc1S | 1.63% [at 35.3 µM] | – |
| NC(=O)CCCCC1CCSS1 (centres undefined) | -19.3% [at 35.3 µM] | – |
| CC(C)COC(=O)c1ccccc1O | 2.55% | – |
| C1C2OC2C2C1C1CC2C2OC12 (centres undefined) | 3.78% | – |
| CC12CCC(CC1=O)C2(C)C (centres undefined) | 0.734% | – |
| CCCc1ccccc1O | 15.1% | – |
| CN(C)C(=O)C(CCN1CCC(O)(c2ccc(Cl)cc2)CC1)(c1ccccc1)c1ccccc1 | – | 19 µM (active) |
| CN1[C@@H]2CC[C@H]1CC(NC(=O)n1c(=O)[nH]c3ccccc31)C2 (some centres undefined) | -1.69% [at 35.3 µM] | – |
| Cc1nc(-c2ccc(OCC(C)C)c(C#N)c2)sc1C(=O)O | -6.2% [at 35.3 µM] | – |
| [O-][N+](=Nc1ccccc1)c1ccccc1 | 0.717% | – |
| c1ccc(CCCc2ccccn2)cc1 | 15.8% | – |
| NC(=O)Nc1nc2ccccc2[nH]1 | 0.397% | – |
| NC(N)=NS(=O)(=O)c1ccc(N)cc1 | -10.3% [at 35.3 µM] | – |
| COc1cc(CCC(C)=O)ccc1O | 8.59% | – |
| CC1=CC(C)C(C=O)C(C)C1 (centres undefined) | -8.93% | – |
| O=C(O)Cc1cc(I)c(Oc2cc(I)c(O)c(I)c2)c(I)c1 | 1.65% [at 35.3 µM] | – |
